Source: PubChem (National Center for Advancing Translational Sciences (NCATS))
This is a sample that favours compounds with a hit; in the whole collection about 6.9% have one here.
KB-3-1 tox = KB-3-1 parental cell cytotoxicity. KB-3-1 viability, CellTiter-Glo ATP luminescence, 72 h. Potency, µM (titrated, usually from 46.1 µM), usual class: cytotoxic. 400,000 tested, 1.4% active; further: nearly all actives have a fitted effect of over 60% in size
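Using CellTiter-Glo luminescence, growth of non-resistant KB-3-1 adenocarcinoma cells is assessed 72 h after pin-tool compound addition at 37 °C. Normalized responses across the concentration series yield fitted curves.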
Giardia kill = kills Giardia lamblia. Giardia lamblia trophozoite viability. activity change, % at 7.66 µM, hits read low. 340,000 tested, 0.15% active; in the data active means activity change below about -80%; inconclusive means between about -30% and that limit;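 further: parasites exposed to compound for two days anaerobically before the ATP read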
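Viability, read as ATP luminescence: trophozoites at 100 cells/well, compound added, 48 hrs anaerobic at 37 deg C, then 15-30 min room-temperature development before reading.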
SW480 rereplic = induces DNA re-replication in SW480 colon adenocarcinoma cells. SW480 DNA re-replication, Hoechst DNA content imaging, 48 h. Potency, µM (series often up to 46.1 µM), actives largely listed as activators. 340,000 tested, 1.8% active. AID 624297; further: nearly all actives have a fitted effect of over 55% in size
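Compounds, transferred as 23 nL by pin tool, were incubated with cells for 48 hr; DNA content per nucleus was then quantified by Hoechst staining and fluorescence plate imaging.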
MCF10A rerep = induces DNA re-replication in MCF 10a normal breast cells | MCF 10A DNA re-replication, Hoechst nuclear intensity, 48 h | Potency, µM (highest dose often 46.1 µM), most hits filed as activators | 350,000 tested, 2.9% active | AID 624296; further: nearly all actives have a fitted effect of over 50% in size
KB-V1 cytotox = kills drug-selected multidrug resistant KB-V1 cells. KB-V1 MDR cells viability, CellTiter-Glo, 72 h. Potency, µM (highest dose often 46.1 µM), actives largely listed as cytotoxic. 400,000 tested, 3.4% active; further: nearly all actives have a fitted effect of over 60% in size
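Cytotoxicity toward P-gp-expressing KB-V1 cells was determined as loss of CellTiter-Glo luminescence after 72 h at 37 degrees C. Compounds were tested in quantitative HTS format across a concentration range, with curves fitted to normalized data.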
S-ASM inh = blocks human secretory acid sphingomyelinase | 340,000 tested, 0.006% active | placental ASM, HMU-PC fluorogenic substrate, 60 min | Potency, µM (titrated, usually from 57.5 µM), actives largely listed as inhibitors | AID 504937
Target sequence (P17405 47-631 limits assumed): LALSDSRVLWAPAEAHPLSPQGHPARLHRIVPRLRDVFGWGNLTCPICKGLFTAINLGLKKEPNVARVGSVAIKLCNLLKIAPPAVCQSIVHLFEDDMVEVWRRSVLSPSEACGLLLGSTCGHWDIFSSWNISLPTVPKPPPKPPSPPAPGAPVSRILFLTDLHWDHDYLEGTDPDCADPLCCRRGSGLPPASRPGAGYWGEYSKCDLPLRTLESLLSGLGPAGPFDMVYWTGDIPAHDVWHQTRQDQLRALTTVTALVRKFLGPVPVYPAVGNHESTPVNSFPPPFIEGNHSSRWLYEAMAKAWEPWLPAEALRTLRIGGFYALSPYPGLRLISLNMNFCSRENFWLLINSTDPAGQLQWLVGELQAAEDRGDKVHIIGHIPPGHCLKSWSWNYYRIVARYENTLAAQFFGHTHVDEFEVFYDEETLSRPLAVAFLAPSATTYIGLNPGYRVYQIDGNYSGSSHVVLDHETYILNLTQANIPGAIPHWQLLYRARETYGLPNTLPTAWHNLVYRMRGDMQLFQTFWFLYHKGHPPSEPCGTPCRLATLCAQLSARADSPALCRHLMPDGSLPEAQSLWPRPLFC
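Fluorogenic HMU-PC substrate (9 uM final) is turned over by placental ASM in 60 min at 37 C after a 10 min compound preincubation. Reaction ended by alkaline stop (pH 10), with fluorescence read at 386/447 nm.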
Large screens that a line does not name were inactive; ! = not confirmed by another sample. Unless noted, the call rests on the fitted dose curve; in most records, active means well fitted curve in the direction sought with a large enough effect; inconclusive means small, poorly fitted or top-dose-only effect, or another doubt; inactive means no such curve, though single readings can be large; an effect the other way counts as inactive or inconclusive.

Cc1ccc(-n2nc(C)c3c(C(=O)Nc4ccc(Br)c(C)c4)cc(C)nc32)cc1	none (no result: Giardia kill, SW480 rereplic, MCF10A rerep, S-ASM inh)
C=C(C)C(=O)Nc1nnc(-c2cccs2)s1	MCF10A rerep 10µM
CCOC(=O)C(NC(=O)CC(C)C)(Nc1sc(C)c(CC)c1C#N)C(F)(F)F (configuration not stated)	KB-V1 cytotox inconclusive
CC(C)(C)c1ccc(OCc2ccc(C(=O)Nc3cccnc3)o2)cc1	KB-3-1 tox inconclusive, SW480 rereplic inconclusive, MCF10A rerep 23µM, KB-V1 cytotox inconclusive, S-ASM inh inconclusive
CC(C(=O)NCC1CCCO1)N(C(=O)c1snc(C(N)=O)c1N)c1cccc(F)c1 (configuration not stated)	KB-V1 cytotox 11.6µM
CCOc1cccc(-c2nn(-c3ccccc3)cc2/C=C(/C#N)C(=O)NCCCn2ccnc2)c1	SW480 rereplic inconclusive, MCF10A rerep 21µM, KB-V1 cytotox inconclusive
CC(=O)C1CCN(c2ncc(-c3cccc(N(C)C)c3)s2)CC1	none (no result: Giardia kill, SW480 rereplic, MCF10A rerep, S-ASM inh)
Cc1cccc(NC(=O)C(Cc2ccccc2)NS(=O)(=O)c2ccc3c(c2)c(=O)n(C)c(=O)n3C)c1 (configuration not stated)	none (no result: Giardia kill, SW480 rereplic, MCF10A rerep, S-ASM inh)
COc1ccc(N(C(=O)c2snc(C(N)=O)c2N)C(C(=O)NC2CCCC2)c2ccc3ncccc3c2)cc1 (configuration not stated)	SW480 rereplic inconclusive, MCF10A rerep inconclusive
Cc1cccc(-n2ncc3c(N4CCCC(C)C4)ncnc32)c1 (configuration not stated)	none (no result: Giardia kill, SW480 rereplic, MCF10A rerep, S-ASM inh)
CS(=O)(=O)c1ccc(Cl)c(NC(=O)COC(=O)CNC(=O)c2ccc3ccccc3c2)c1	none
Cc1c2c(cc3c1[nH]c1ccccc13)C=NCC2	KB-3-1 tox inconclusive, SW480 rereplic inconclusive, MCF10A rerep 21µM, KB-V1 cytotox inconclusive
O=C(NCc1ccc(OC(F)(F)F)cc1)c1cccc2c1C(=O)c1ccc(N3CCC(Cc4ccccc4)CC3)cc1S2(=O)=O	MCF10A rerep 5.8µM
O=C1N[C@@H](c2ccccc2)COC(=O)[C@@H](Cc2ccc(F)cc2)C/C=C\C[C@H]1CC(=O)N(CCO)Cc1ccccc1	KB-3-1 tox 20.6µM, SW480 rereplic inconclusive, MCF10A rerep inconclusive, KB-V1 cytotox inconclusive
CCCn1c(=N)n(CC(O)COc2ccc(C)cc2)c2ccccc21 (configuration not stated)	SW480 rereplic inconclusive, KB-V1 cytotox inconclusive
O=C(Nc1ccccc1O)N1c2ccccc2Sc2ccccc21	MCF10A rerep inconclusive, S-ASM inh 25µM
OCCCN=c1cc(-c2ccccc2)oc2ccc(Cl)cc12	none
CCOC(=O)N1CCN(C(=O)COc2ccc(Br)cc2Cl)CC1	KB-V1 cytotox 7.31µM
CCCNC(=O)c1ccc(COc2ccc(C(C)(C)C)cc2)o1	MCF10A rerep inconclusive
CC1(C(=O)NCc2ccccc2)Cc2c(-c3ccccc3)ccnc2O1 (configuration not stated)	KB-3-1 tox 21µM, KB-V1 cytotox inconclusive (no result: Giardia kill, SW480 rereplic, MCF10A rerep, S-ASM inh)
Cc1c(C)c2ccc(OCC(=O)Nc3ccccn3)c(C)c2oc1=O	Giardia kill -98, KB-V1 cytotox inconclusive
CC1CCCC(C)N1C(=O)CSc1nc2ncnc(N)c2[nH]1 (configuration not stated)	SW480 rereplic 8.2µM, MCF10A rerep 6.5µM
Fc1ccc(C2=NC(c3cccc(C(F)(F)F)c3)=Nc3ccccc3N2)cc1	none (no result: Giardia kill, SW480 rereplic, MCF10A rerep, S-ASM inh)
Cc1cc(C)nc(NCCCc2ccccc2)n1	none
CC1CCCN(S(=O)(=O)c2ccc(NC(=O)[C@@H]3CCCN3C(=O)c3cccs3)cc2)C1 (some centres not stated)	none
COc1ccc(NC(=O)c2cc(-c3ccccc3Cl)on2)cc1	KB-V1 cytotox inconclusive
O=C(COc1coc(CN2CCN(c3ccc(F)cc3)CC2)cc1=O)NC1CCCCC1	KB-3-1 tox inconclusive, KB-V1 cytotox 4.1µM
COC(=O)CCc1c(C)c(C(=O)c2cc(OC)c(OC)c(OC)c2)c2ccccn12	SW480 rereplic 10.3µM, MCF10A rerep inconclusive
CCOC(=O)c1c(S(=O)(=O)N2CCCC(C(=O)NCc3ccc(Cl)cc3)C2)c(C)n(C)c1C (configuration not stated)	none (no result: Giardia kill, SW480 rereplic, MCF10A rerep, S-ASM inh)
COC(=O)Cn1cc(/C=C/c2cc[n+](C)cc2)c2ccccc21	KB-V1 cytotox inconclusive
COc1ccccc1NC(=O)COc1ccc(-c2nn(C)c(=O)c3ccccc23)cc1	KB-3-1 tox inconclusive, KB-V1 cytotox 18µM!
CCNc1nc(NC(C)(C)C)nc(N2CCCCC2)n1	KB-3-1 tox inconclusive, SW480 rereplic 15µM, MCF10A rerep 18µM
O=C(Nc1ccccc1Cl)c1ccc(=O)[nH]n1	KB-3-1 tox 7.31µM, SW480 rereplic inconclusive, KB-V1 cytotox 8.2µM
CCC(C)(C(=O)NC1CCCCC1)N(Cc1cccs1)C(=O)Cc1cccs1 (configuration not stated)	KB-V1 cytotox 13µM
c1ccc(SCc2nc3ccccc3[nH]2)cc1	none
Cc1ccc(C)c(S(=O)(=O)c2cn(Cc3ccccc3)c3cc(F)c(F)cc3c2=O)c1	none (no result: Giardia kill, SW480 rereplic, MCF10A rerep, S-ASM inh)
O=c1c2ccccc2c(/C=N/NS(=O)(=O)c2ccccc2)c(O)n1-c1ccccn1	SW480 rereplic inconclusive
COC(=O)c1sc(NC(=O)c2cc(-c3ccccc3)nc3ccccc23)c(C#N)c1C	KB-3-1 tox 1.46µM, MCF10A rerep inconclusive, KB-V1 cytotox 1.64µM
CCCCn1cc2c(c1-c1ccccc1Br)c(=O)n(C)c(=O)n2C	none (no result: Giardia kill, SW480 rereplic, MCF10A rerep, S-ASM inh)
O=C(O)COc1ccccc1/C=N/Nc1ccc(S(=O)(=O)Nc2ccc(Cl)cc2)cc1[N+](=O)[O-]	none
CS(=O)(=O)c1nc(-c2ccccc2)cc(C(F)(F)F)n1	KB-3-1 tox inconclusive, SW480 rereplic inconclusive, MCF10A rerep 2.6µM, KB-V1 cytotox inconclusive
Nc1cnccn1	none (no result: Giardia kill, SW480 rereplic, MCF10A rerep, S-ASM inh)
CC(NCc1ccc(S(N)(=O)=O)cc1)C(=O)N1CCc2ccccc21 (configuration not stated)	none
COc1ccc2[nH]c(C)c(CCNC(=S)Nc3cc(C)cc(C)c3)c2c1	Giardia kill inconclusive, SW480 rereplic inconclusive
O=C(Nc1ccc2oc(-c3ccccc3Cl)nc2c1)c1cncc(Br)c1	KB-3-1 tox inconclusive, SW480 rereplic inconclusive, MCF10A rerep 16µM, KB-V1 cytotox 5.2µM
CCNc1nc(N2CCCC2)nc(N2CCCC2)n1	none
CC1CCCC(N2CCN(C(=O)c3ccc([N+](=O)[O-])cc3)CC2)C1 (configuration not stated)	SW480 rereplic 8.2µM, MCF10A rerep inconclusive
COc1cc2c(cc1OC)CN(c1nc(CN3CCOCC3)nc3sc4c(c13)CCCC4)CC2	KB-3-1 tox inconclusive, MCF10A rerep 18.4µM, KB-V1 cytotox inconclusive
Cc1cccc(-c2nc(SCC(=O)Nc3ccc4c(c3)OCO4)c(-c3ccccc3)[nH]2)c1	KB-3-1 tox inconclusive (no result: Giardia kill, SW480 rereplic, MCF10A rerep, S-ASM inh)
CC(Nc1nc(-c2ccccc2O)nc2ccccc12)c1ccccc1 (configuration not stated)	SW480 rereplic inconclusive, MCF10A rerep 21µM
Cc1ccc(-c2nnc(Nc3cccc(Cl)c3)c3ccccc23)cc1S(=O)(=O)N1CCCCC1	none (no result: Giardia kill, SW480 rereplic, MCF10A rerep, S-ASM inh)
O=C1CC(N(CCc2ccccc2)C(=S)Nc2ccccc2)C(=O)N1c1ccc(F)cc1 (configuration not stated)	KB-3-1 tox inconclusive, MCF10A rerep 18.4µM
